From PubChem BioAssay AID449762 (Southern Research Specialized Biocontainment Screening …, 2010)
The campaign covered roughly 330,000 compounds. About 1,900 (0.58%) were called active. Another 4% or so got no clear call; they are omitted. The list is a sample of the results. Results with a measured potency or affinity are listed apart. Unmarked numbers belong to inactive results. Cut-off read from the data, not from the text of the source: inconclusive = inhibition above about 70% without an active follow-up result; inactive = below that.

Test: M. tuberculosis growth inhibition, HTS (AID 449762);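 note: bacterial growth assessed after seven days of incubation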
Settings: M. tuberculosis H37Rv growth inhibition, 7H9 media; at 25 µM; active compounds read high

**Q.** Which inhibition does the source give for `Cc1cccc([C@@H]2[C@@H]3C(=O)N(Cc4ccccc4)C(=O)[C@@H]3[C@]3(Cc4ccccc4)C(=O)N(c4cccc(Cl)c4)C(=O)N23)c1` here?
**A.** The inhibition was 12.6%.

**Q.** For `Cc1cc(Cn2nc(C(=O)NCc3cccc(Br)c3)cc2-c2ccccc2)on1`, which inhibition is on record?
**A.** The inhibition was 25.4%.

**Q.** For `CN(C)C(=O)C1C2NC(=S)N(c3cccc(Cl)c3)C1(C)Oc1ccc(Cl)cc12` (centres undefined), which inhibition is on record?
**A.** The inhibition was -0.86%.

**Q.** With `Cc1ccc(N2C(=S)NC3c4cc(Cl)ccc4OC2(C)C3C(=O)N(C)C)cc1` (centres undefined) as the molecule, how does the inhibition read?
**A.** Its inhibition is 0.53%.

**Q.** For `CSc1cccc(CN2CCN(CCC(C)C)C(CCO)C2)c1` (centres undefined), which inhibition is on record?
**A.** The inhibition was -6.35%.

**Q.** Which inhibition does the source give for `COc1ccc(NC(=O)c2cn(CCC#N)nc2-c2ccccc2)cc1` here?
**A.** Its inhibition is 1.76%.

**Q.** For `Cc1nc(C)c(C(=O)N(c2ccc(F)cc2)C(C(=O)NCC2CCCO2)c2ccccc2)s1` (centres undefined), which inhibition is on record?
**A.** The inhibition was 6.83%.

**Q.** For `Cc1onc(C(=O)N2CCN(Cc3ccccc3)CC2)c1[N+](=O)[O-]`, which inhibition is on record?
**A.** Its inhibition is 3.07%.

**Q.** Which inhibition does the source give for `CC(=N\NC(=O)c1ccccc1)/C(=N/O)C(=O)Nc1ccccc1` here?
**A.** Its inhibition is 19.5%.

**Q.** With `O=C1C(C2=C(O)c3ccccc3C2=O)=Nc2ccccc21` as the molecule, how does the inhibition read?
**A.** Its inhibition is -18.6%.

**Q.** For `O=C1C(c2c(O)[nH]c3ccccc23)=Nc2ccccc21`, which inhibition is on record?
**A.** Its inhibition is 26.2%.

**Q.** With `O=C(CCCn1c(=O)[nH]c2cc(Cl)ccc2c1=O)NCCCN1CCCC1=O` as the molecule, how does the inhibition read?
**A.** Its inhibition is 1.6%.

**Q.** Which inhibition does the source give for `C=CCn1c(SC)nnc1-c1ccc2ncccc2c1` here?
**A.** The inhibition was 0.53%.

**Q.** Which inhibition does the source give for `COc1ccccc1OCc1ccc(C(=O)Nc2cc(OC)c(OC)c(OC)c2)o1` here?
**A.** The inhibition was 1.45%.

**Q.** Which inhibition does the source give for `COc1ccc(NC(=O)c2ccc(COc3ccccc3Br)o2)cc1OC` here?
**A.** Its inhibition is 55.9%.

**Q.** With `O=C1CC2(CCCCC2)Oc2ccccc21` as the molecule, how does the inhibition read?
**A.** Its inhibition is 2.84%.

**Q.** With `O=C(NCC1CC1)c1ccc(Oc2cc(Cl)cc(Cl)c2)o1` as the molecule, how does the inhibition read?
**A.** The inhibition was 8.88%.

**Q.** For `Fc1ccc(/C=C\c2nccc3c2[nH]c2ccccc23)cc1`, which inhibition is on record?
**A.** Its inhibition is 3.87%.

**Q.** For `N#Cc1ccc(/C=C\c2nccc3c2[nH]c2ccccc23)cc1`, which inhibition is on record?
**A.** Its inhibition is 23.4%.

**Q.** With `CCCn1c(SCC(=O)N2CCCc3ccccc32)nnc1-c1ccco1` as the molecule, how does the inhibition read?
**A.** The inhibition was -5.68%.

**Q.** With `C=CCN(C/C(=N\O)c1sc(C(=O)OCC)nc1C)c1cccc(Br)c1` as the molecule, how does the inhibition read?
**A.** The inhibition was 62.6%.

**Q.** With `CCOC(=O)c1nc(C)c(C(C)=O)s1` as the molecule, how does the inhibition read?
**A.** Its inhibition is -0.23%.

**Q.** Which inhibition does the source give for `CCOC(=O)c1c(C)[nH]c(C(=O)OCC(=O)NCc2ccc(F)cc2)c1C` here?
**A.** The inhibition was -3.74%.

**Q.** Which inhibition does the source give for `COc1ccc(OC)c(Nc2nc(-c3sc(N)nc3C)cs2)c1` here?
**A.** Its inhibition is 65.1%.

**Q.** For `COc1ccc(Nc2nc(-c3sc(C)nc3C)cs2)cc1`, which inhibition is on record?
**A.** Its inhibition is 11.6%.

**Q.** Which inhibition does the source give for `CCNC(=O)N(CCOC)CC1CCCN(C2Cc3ccccc3C2)C1` (centres undefined) here?
**A.** The inhibition was -1.33%.

**Q.** For `Cc1cccc(CCNS(=O)(=O)c2ccc(S(=O)(=O)N3CCC(C)CC3)cc2)c1`, which inhibition is on record?
**A.** The inhibition was -1.34%.

**Q.** For `COC1=C(c2ccccc2)C(=O)c2ccccc2C1=O`, which inhibition is on record?
**A.** The inhibition was 5.34%.

**Q.** Which inhibition does the source give for `O=C1C(=C(O)c2ccccc2)C(=O)c2ccccc21` here?
**A.** The inhibition was 4.16%.

**Q.** Which inhibition does the source give for `CC(=O)Nc1ccc(S(=O)(=O)NC2(C(F)(F)F)NC(=O)N(c3ccccc3F)C2=O)cc1` (centres undefined) here?
**A.** Its inhibition is -8.69%.

**Q.** Which inhibition does the source give for `Cc1cc(OCCCCOc2ccc(S(N)(=O)=O)c(C)c2)ccc1S(N)(=O)=O` here?
**A.** Its inhibition is 20.1%.

**Q.** Which inhibition does the source give for `CCOc1ccc2c(c1)C(=O)c1cc(OCC(=O)O)ccc1-2` here?
**A.** The inhibition was 1.9%.

**Q.** With `CCc1cc(=O)oc2cc(C)cc(OC(=O)c3ccco3)c12` as the molecule, how does the inhibition read?
**A.** The inhibition was 4.45%.

**Q.** For `Cc1nn(-c2ccccc2)c(Cl)c1C(=O)Nc1nnc(C2CCCC2)s1`, which inhibition is on record?
**A.** The inhibition was 38.7%.

**Q.** Which inhibition does the source give for `CCc1nnc(NC(=O)c2c(C)nn(-c3ccccc3)c2Cl)s1` here?
**A.** Its inhibition is 25.5%.

**Q.** For `O=C(NCc1ccccc1)Nc1cccn(Cc2cccc(F)c2)c1=O`, which inhibition is on record?
**A.** The inhibition was 5.8%.

**Q.** For `COC(=O)[C@@]1(Cc2ccccc2)C=C[C@@H](C)N1C(C)=O`, which inhibition is on record?
**A.** Its inhibition is -1.39%.

**Q.** Which inhibition does the source give for `CC(NC(=S)NCCN1CCOCC1)C12CC3CC(CC(C3)C1)C2` (centres undefined) here?
**A.** The inhibition was -0.91%.

**Q.** Which inhibition does the source give for `COC(=O)C1=C(C)N(Cc2ccccc2)C(=NCc2ccccc2)N[C@H]1c1ccccc1` here?
**A.** The inhibition was 28.6%.

**Q.** For `COC(=O)C1=C(C)N(Cc2ccccc2)C(=NCc2cc(OC)c(OC)c(OC)c2)N[C@H]1c1ccccc1`, which inhibition is on record?
**A.** The inhibition was -1.97%.

**Q.** Which inhibition does the source give for `CSc1ncccc1C(=O)NCc1ccc(C)cc1` here?
**A.** Its inhibition is -4.41%.

**Q.** For `O=c1c([N+](=O)[O-])cc(C(F)(F)F)cn1Cc1c(Cl)cccc1Cl`, which inhibition is on record?
**A.** Its inhibition is 27.9%.

**Q.** With `COC(=O)c1ccc(Cn2cc(C(F)(F)F)ccc2=O)cc1` as the molecule, how does the inhibition read?
**A.** Its inhibition is 38.8%.

**Q.** For `Cc1c(S(=O)(=O)Nc2ccc(Br)cc2)c(=O)n(C)c(=O)n1C`, which inhibition is on record?
**A.** The inhibition was 1.85%.

**Q.** With `C=C(C)c1cccc(C(C)(C)NC(=O)N(Cc2ccccc2)Cc2ccco2)c1` as the molecule, how does the inhibition read?
**A.** Its inhibition is 0.97%.

**Q.** With `Cc1coc2c(C)c3oc(=O)c(CCC(=O)NCCCn4ccnc4)c(C)c3cc12` as the molecule, how does the inhibition read?
**A.** Its inhibition is 3.77%.

**Q.** Which inhibition does the source give for `Cc1c(CCC(=O)NCCCn2ccnc2)c(=O)oc2cc3occ(C(C)(C)C)c3cc12` here?
**A.** Its inhibition is 19.4%.

**Q.** With `CCc1cccc(NS(=O)(=O)c2ccc3c(c2)N(C)CCO3)c1` as the molecule, how does the inhibition read?
**A.** The inhibition was 3.34%.

**Q.** Which inhibition does the source give for `CC1=C(C(=O)OCCC#N)C(c2cc3c(cc2Br)OCO3)NC(=O)N1` (centres undefined) here?
**A.** Its inhibition is 0.64%.

**Q.** With `CCCCCCCCCC(=O)N/N=C(\C)c1cccnc1` as the molecule, how does the inhibition read?
**A.** The inhibition was 22.8%.

**Q.** With `C=CCNC(=S)N/N=C(\C)c1cccnc1` as the molecule, how does the inhibition read?
**A.** Its inhibition is -7.58%.

**Q.** Which inhibition does the source give for `C=CCNC(=S)N/N=C(\C)c1cccc(NC(C)=O)c1` here?
**A.** Its inhibition is -1.22%.

**Q.** With `CCCCCCCCC(=O)N/N=C(\C)c1cccnc1` as the molecule, how does the inhibition read?
**A.** Its inhibition is 7.1%.

**Q.** With `Cc1cc(C(=O)N2CCCC(N3CCN(c4cccc(C(F)(F)F)c4)CC3)C2)nn1C` (centres undefined) as the molecule, how does the inhibition read?
**A.** Its inhibition is 5.35%.

**Q.** With `CC(Oc1ccc(Cl)cc1)C(=O)N(C)CC(=O)Nc1ccc(N2CCOCC2)cc1` (centres undefined) as the molecule, how does the inhibition read?
**A.** The inhibition was -7.54%.

**Q.** Which inhibition does the source give for `COc1ccc(C(=O)N/N=C/c2ccc(OC)c(CN3CCCc4ccccc43)c2)cc1` here?
**A.** Its inhibition is 8.38%.

**Q.** Which inhibition does the source give for `O=C(Oc1cccc(OC(=O)c2ccco2)c1)c1ccco1` here?
**A.** Its inhibition is 14.2%.

**Q.** With `CC1=CC(C)(C)Nc2ccc(OC(=O)c3ccco3)cc21` as the molecule, how does the inhibition read?
**A.** The inhibition was 4.65%.

**Q.** For `O=C(NCCCN1CCOCC1)Nc1ccc(Cc2ccc(NC(=O)NCCCN3CCOCC3)cc2)cc1`, which inhibition is on record?
**A.** Its inhibition is -4.04%.
